Rows were chosen to be rich in hits. Some 5.7% of all compounds tested hit in one or more screens of this group.
GLP1R ag: qHTS of GLP-1 Receptor Agonists | 380,000 compounds, 0.007% hits | HEK293 GLP-1R CRE-luciferase, luminescence, 4-6 h; cells express a hypersensitive GLP-1R form | Potency, µM (top dose mostly 45.6 µM), actives largely listed as activators
D3 antag: qHTS of D3 Dopamine Receptor Antagonist: qHTS; AID 652054, 2013; max response, negative = inhibition, %; D3R cells, DiscoveRx beta-arrestin luminescence, antagonist mode; stronger effect = lower value; D(3) dopamine receptor (Homo sapiens), P35462; 360,000 compounds, 2.5% hits; in the data active = max response below about -50%; inconclusive = no clear call, values can overlap the other calls
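Cells expressing the human receptor were seeded at 1500 cells/well, incubated overnight at 37 degrees C in 5% CO2, then exposed to library compounds with dopamine controls for 90 minutes at 37 degrees C before luminescent detection.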
DRD3 agonist: qHTS of D3 Dopamine Receptor Agonist: qHTS. D(3) dopamine receptor (Homo sapiens), P35462. D3R DiscoveRx beta-arrestin cells, luminescence, 90 min. max activation, %. 410,000 compounds, 0.58% hits; in the data active = max activation above about 30%
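Agonist-mode cell screen: cells plated at 1500/well and incubated overnight at 37 °C, then exposed to library compounds for 90 min at 37 °C. Detection reagent was added for 30–60 min at room temperature, and luminescence was read.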
ClpP mod: qHTS Assay for Activators of ClpP. purified B. subtilis ClpP, FRET peptide cleavage, 20 min. Potency, µM (highest dose often 57.5 µM). ATP-dependent Clp protease proteolytic subunit (Bacillus subtilis (strain 168)), P80244. AID 651965, 2013. 340,000 compounds, 1.9% hits; active = well fitted falling curve with a large enough effect; inconclusive = small, poorly fitted or top-dose-only effect; inactive = no such curve, though single readings can be large or run the other way; also: the source files actives as falling curves though it sought activators and does not explain the sign; nearly all actives have a fitted effect of over 65% in size
Target sequence (P80244 whole entry, looked up): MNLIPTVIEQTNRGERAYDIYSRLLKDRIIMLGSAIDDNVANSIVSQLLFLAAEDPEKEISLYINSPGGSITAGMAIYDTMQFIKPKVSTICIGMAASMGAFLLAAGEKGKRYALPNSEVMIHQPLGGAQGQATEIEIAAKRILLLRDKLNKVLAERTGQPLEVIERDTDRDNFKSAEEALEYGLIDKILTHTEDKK
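Purified B. subtilis ClpP, 10 microg/mL final in Tris/HCl pH8 with KCl, BSA, glycerol and Tween-20, cleaved an Abz/nitrotyrosine-quenched decapeptide. Fluorescence (ex 320, em 430) was read at 0 and 20 min at room temperature. Delta was normalized to 5.8 microM ADEP and DMSO/no-enzyme controls.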
GLP-1R inv ag: qHTS of GLP-1 Receptor Inverse Agonists (Inhibition Mode) | Glucagon-like peptide 1 receptor (Homo sapiens), P43220 | HEK293 GLP-1R CRE-luciferase, luminescence, 24 h; GLP-1R form is constitutively active | Potency, µM (doses to about 38.3 µM), actives largely listed as inhibitors | 410,000 compounds, 1.6% hits; also: nearly all actives have a fitted effect of over 55% in size
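qHTS in 1536-well format: reporter HEK293 cells expressing constitutive GLP-1R activity in DMEM + 10% Nu serum, 24 hr with compounds at 37 deg C, luminescence read after 12 min with detection reagent.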
HEK293 tox: qHTS of GLP-1 Receptor Inverse Agonists: Cytotox Screen. 410,000 compounds, 0.13% hits. HEK293 cAMP-luciferase reporter cells, luminescence, 24 h. Potency, µM (titrated, usually from 38.3 µM), hits mostly inhibitors. AID 624418, 2012;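 also: loss of luciferase light is scored as toxicity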
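1536-well qHTS counterscreen of the MLSMR; 200 cells/uL, 12 h pre-incubation, 23 nL cpd, 24 h at 37 deg C 5% CO2, luciferase detection reagent, 12 min RT, luminescence. Inhibition = undesired.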
Each line names hits and unclear results; the compound was inactive in the other large screens. Unless noted, calls follow the shape of the dose curve; as a rule, active = well fitted curve in the direction sought with a large enough effect; inconclusive = small, poorly fitted or top-dose-only effect, or another doubt; inactive = no such curve, though single readings can be large; an effect the other way counts as inactive or inconclusive.

N#Cc1nc(COc2ccc(Cl)cc2)oc1N1CCN(Cc2ccccc2)CC1	ClpP mod 28µM, GLP-1R inv ag inconclusive
Cc1ccc(C(=O)CN2/C(=C(\O)c3ccccc3)C(=O)c3ccccc3S2(=O)=O)c(C)c1	D3 antag -50
CCCCNC(=O)CNC(=S)N(Cc1ccccc1)Cc1cccs1	GLP-1R inv ag 5.01µM (no result: ClpP mod)
N[C@H](C(=O)O)[C@@H]1CC(Cl)=NO1	none (no result: GLP1R ag, D3 antag, ClpP mod, GLP-1R inv ag, HEK293 tox)
O=C1/C(=C/c2ccccn2)COc2ccccc21	none
O=c1c2cccnc2[nH]c(=S)n1CCCN1CCN(c2ccc(F)cc2)CC1	D3 antag -65.3
CC(C)C[C@H]1CN(CCCC[C@@H]2CNC(=O)C(=O)N2Cc2ccccc2)C(=O)C(=O)N1CCc1ccccc1	none
COc1ccc([C@H]2/C=C\CN(C(=O)C3CCCC3)[C@@H](C)C(=O)N2Cc2ccc(F)cc2)cc1	D3 antag inconclusive, GLP-1R inv ag inconclusive
COc1ccc(/C=N/N2CCN(c3ccc(Cl)cc3)CC2)cc1	none
CCOC(=O)CSc1nc2cc3c(cc2c(=O)n1CCCCCC(=O)NCc1ccc(OC)cc1)OCO3	none (no result: GLP1R ag, D3 antag)
COc1ccc(/C=C2/CSC/C(=C/c3ccc(OC)c(OC)c3)C2=O)cc1OC	D3 antag -50.2, GLP-1R inv ag 5.01µM
CCC(C)Oc1cc(-c2ccnc(Nc3cccc(Cl)c3)n2)ccn1 (stereo not drawn)	GLP-1R inv ag 11.2µM
O=C(CN1C(=O)c2cccc3cccc1c23)NCC1CCCO1 (stereo not drawn)	ClpP mod 25µM
Cc1ccc(-c2nc(-c3ccccn3)no2)cc1Cl	GLP-1R inv ag 1.58µM
COc1ccc(-c2noc(CCC(=O)N3CCN(c4ccccc4OC)CC3)n2)cc1	none
CN1CCN(/C(=N\O)c2nonc2N)CC1	D3 antag -68.0
Cc1cc2c(cc1C)N[C@]1(C[C@H]3CCCC(=O)N4CC[C@@H](C1)[C@@H]34)C(=Nc1ccccc1C)N2	none (no result: GLP1R ag, D3 antag, DRD3 agonist, GLP-1R inv ag, HEK293 tox)
COc1ccccc1OC[C@H](O)COC(N)=O	none (no result: D3 antag, DRD3 agonist, ClpP mod, GLP-1R inv ag, HEK293 tox)
CCN(c1ccccc1)S(=O)(=O)c1ccc(-c2cc(C)no2)s1	GLP-1R inv ag inconclusive (no result: GLP1R ag, D3 antag)
O=C1c2ccccc2NC(c2ccccc2O)N1Cc1ccco1 (stereo not drawn)	none (no result: GLP1R ag, D3 antag, DRD3 agonist, GLP-1R inv ag, HEK293 tox)
Cc1cccc(-c2ocnc2C(=O)Nc2ccccc2NC(=O)c2ccccn2)c1	GLP-1R inv ag 0.5µM, HEK293 tox inconclusive (no result: ClpP mod)
Cc1cc(NC2CCCCC2)nc2ccccc12	D3 antag -66.6, GLP-1R inv ag inconclusive, HEK293 tox inconclusive
CCOC(=O)[C@@H](CCc1ccccc1)N[C@H](C)C(=O)N1[C@H](C(=O)O)C[C@@H]2CCC[C@@H]21	D3 antag -54
CCOc1ccc(-c2cc(C(=O)NCc3ccccc3)[nH]n2)c(C)c1	none
COc1ccc2c(c1)sc1ncc(C(=O)NCc3cccc(Cl)c3)c(=O)n12	ClpP mod inconclusive (no result: GLP1R ag, D3 antag)
Cc1cc(C(F)(F)F)c2c(C)nn(CCc3nn[nH]n3)c2n1	ClpP mod 18µM
Cn1c(CN2CCCCC2)nc2cc(NS(=O)(=O)c3ccc(F)cc3)ccc21	D3 antag -73.3, GLP-1R inv ag inconclusive (no result: ClpP mod)
CCOc1ccc(/C=C/C2=CC(C)(C)NC(=S)N2)cc1	GLP-1R inv ag inconclusive, HEK293 tox 5.6µM (no result: ClpP mod)
COc1ccc(N2CCN(C(c3ccccc3)c3nnc(-c4ccccc4Cl)o3)CC2)cc1 (stereo not drawn)	GLP-1R inv ag inconclusive (no result: GLP1R ag, D3 antag)
CCOc1ccc(CCNC(=O)c2ccc(CSCc3ccccc3C)o2)cc1OCC	GLP-1R inv ag inconclusive (no result: GLP1R ag, D3 antag)
C[C@@H]1CN([C@@H](C)CO)C(=O)c2cc(Br)cnc2O[C@@H]1CN(C)S(C)(=O)=O	none
Cc1c(C)n(C)c2ccc(C(=O)NCCc3ccc(Cl)cc3)cc12	ClpP mod inconclusive, GLP-1R inv ag inconclusive (no result: GLP1R ag, D3 antag)
